Laboratory results: PubChem BioAssay AID707 (Columbia University Molecular Screening Center, 2007)
Out of some 91,000 compounds screened, about 310 (0.34%) were called active. Many of the other results were omitted from the sample, so actives are more common in it than they were. Values without a mark were called inactive. Rule as the data show it: active = inhibition above about 80%; inactive = the rest.

The compounds below were run against Bifunctional epoxide hydrolase 2 (Homo sapiens) (UniProt P34913) (assay: soluble epoxide hydrolase inhibitors, primary screen, biochemical, human sEH (AID 707)). Details: recombinant human sEH enzymatic activity assay; at 2 µM; stronger effect = higher value.
Bifunctional epoxide hydrolase 2 (Homo sapiens), sequence (P34913 whole entry, looked up): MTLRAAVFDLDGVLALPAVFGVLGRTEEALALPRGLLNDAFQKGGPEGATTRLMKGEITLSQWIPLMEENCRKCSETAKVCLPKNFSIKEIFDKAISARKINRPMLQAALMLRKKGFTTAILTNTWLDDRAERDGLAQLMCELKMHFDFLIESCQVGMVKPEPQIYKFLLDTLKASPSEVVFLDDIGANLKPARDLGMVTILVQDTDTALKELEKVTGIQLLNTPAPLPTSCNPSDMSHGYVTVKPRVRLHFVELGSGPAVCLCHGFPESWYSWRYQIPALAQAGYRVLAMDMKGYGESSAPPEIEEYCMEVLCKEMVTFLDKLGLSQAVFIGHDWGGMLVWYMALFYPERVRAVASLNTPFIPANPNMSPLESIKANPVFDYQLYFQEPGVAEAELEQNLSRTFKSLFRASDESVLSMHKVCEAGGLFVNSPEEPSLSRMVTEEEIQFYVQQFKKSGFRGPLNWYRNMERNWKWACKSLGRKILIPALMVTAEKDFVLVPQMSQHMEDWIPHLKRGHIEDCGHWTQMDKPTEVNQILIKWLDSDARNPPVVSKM

Q: For `CONC(=O)c1cc(OCC(F)(F)F)ccc1OCC(F)(F)F`, which inhibition is on record?
A: Its inhibition is 6%.

Q: `CCNC(=S)Nc1cccc(Cl)c1C` was tested. Which inhibition did it give?
A: Its inhibition is -0.5%.

Q: For `Cc1cccc(N(C(=O)Cc2cccs2)C(C(=O)NC2CCCC2)c2ccsc2)c1` (stereo not drawn), which inhibition is on record?
A: Its inhibition is 1.9%.

Q: For `O=C(/C=C/c1ccccc1)N/C(=C/c1ccccc1)C(=O)Nc1ccccc1O`, which inhibition is on record?
A: Its inhibition is 2.8%.

Q: How did the inhibition turn out when `O=C1CCN(C(=O)Nc2ccccc2)N1` was run?
A: The inhibition was 2.7%.

Q: How did the inhibition turn out when `O=c1cc(N2CCN(Cc3ccccc3)CC2)c(-c2ccccc2)n[nH]1` was run?
A: Its inhibition is 5.8%.

Q: Which inhibition does the source give for `Cc1ccc(OCC(=O)N/N=C/c2ccncc2)cc1` here?
A: Its inhibition is -19.2%.

Q: With `Cc1nn(CC(=O)Nc2nc3ccccc3s2)c(C)c1[N+](=O)[O-]` as the compound, how does the inhibition read?
A: The inhibition was -6.1%.

Q: For `CNC(=S)NNC(=O)c1sccc1OCc1ccccc1`, which inhibition is on record?
A: Its inhibition is -3.9%.

Q: Which inhibition does the source give for `NC(=O)N1CCCC1C(=O)Nc1ccc(Cl)c(Cl)c1` (stereo not drawn) here?
A: Its inhibition is 6.3%.

Q: Which inhibition does the source give for `O=C(CCCN1C(=O)c2cccc3cccc(c23)C1=O)N1CCN(Cc2ccc3c(c2)OCO3)CC1` here?
A: The inhibition was 5.9%.

Q: With `O=C(CSc1ccc(/C=N/NC(=O)c2cccc(F)c2)o1)Nc1ccccc1` as the compound, how does the inhibition read?
A: The inhibition was 79%.

Q: `Cc1ccccc1OCc1nnc(SCC(=O)N2c3ccccc3Sc3ccc(Cl)cc32)o1` was tested. Which inhibition did it give?
A: The inhibition was -2.3%.

Q: For `Cc1cc(OC(=O)c2c(Cl)cccc2Cl)nc(C)n1`, which inhibition is on record?
A: Its inhibition is -21.2%.

Q: For `CCc1ccc(/C=N/NC(=O)c2ccc(OC3CCCC3)cc2)s1`, which inhibition is on record?
A: The inhibition was 95.6% (active).

Q: How did the inhibition turn out when `CCOC(=O)/C(=C\c1ccc([N+](=O)[O-])cc1)C(=O)c1cc(C(C)=O)c(Nc2ccccc2)s1` was run?
A: Its inhibition is 10.3%.

Q: With `C=CCNc1nc(N)c(C(=C(C#N)C#N)c2ccccc2)s1` as the compound, how does the inhibition read?
A: Its inhibition is 4.9%.

Q: How did the inhibition turn out when `CCOC(=O)C1=C(CN2CCc3ccccc32)NC(=O)NC1c1cc(C)ccc1C` (stereo not drawn) was run?
A: Its inhibition is -4.9%.

Q: Which inhibition does the source give for `Cc1noc(C)c1S(=O)(=O)N(CC(=O)NCc1ccc(Cl)cc1)c1ccc2c(c1)OCO2` here?
A: The inhibition was 14.5%.

Q: With `COc1cnc(SCc2ccc(Cl)c(Cl)c2)nc1Cl` as the compound, how does the inhibition read?
A: Its inhibition is -5.2%.

Q: `COc1ccc(Cl)cc1NC(=O)CN(C)C(=O)CNC(=O)C12CC3CC(CC(C3)C1)C2` was tested. Which inhibition did it give?
A: Its inhibition is 15.5%.

Q: Which inhibition does the source give for `O=C(Cn1cncn1)N/N=C/c1c2ccccc2cc2ccccc12` here?
A: Its inhibition is 2%.

Q: Which inhibition does the source give for `O=C(CCc1ccc(S(=O)(=O)N2CCOCC2)cc1)Nc1ccc2ccccc2c1` here?
A: Its inhibition is 21.6%.

Q: Which inhibition does the source give for `O=[N+]([O-])c1ccccc1NCc1ccc(Cl)cc1` here?
A: The inhibition was -1%.

Q: `ONC(=Nc1ccc(Cl)cc1)c1ccccc1Cl` was tested. Which inhibition did it give?
A: The inhibition was -9.2%.

Q: With `CC(C)C(NS(=O)(=O)c1cccs1)C(=O)Nc1nc(C(C)(C)C)cs1` (stereo not drawn) as the compound, how does the inhibition read?
A: Its inhibition is 3.1%.

Q: Which inhibition does the source give for `COc1ccc(CCNC(=O)c2ccc3c(c2)NC(=O)C(N2CCOCC2)S3)cc1OC` (stereo not drawn) here?
A: The inhibition was 100% (active).

Q: How did the inhibition turn out when `CC(C)C(OC(=O)c1cccs1)C(=O)NC1CCCCC1` (stereo not drawn) was run?
A: The inhibition was -8.3%.

Q: For `O=C(/C=C\NCC(=O)c1ccccc1)c1ccccc1`, which inhibition is on record?
A: The inhibition was 2.3%.

Q: For `Cc1cccc(NC(=S)Nc2ccc(Br)cc2)c1`, which inhibition is on record?
A: Its inhibition is 17.8%.

Q: With `O=C1c2ccccc2C(=O)c2c1cccc2N1CCN(CCO)CC1` as the compound, how does the inhibition read?
A: Its inhibition is 5.4%.

Q: How did the inhibition turn out when `CC(=O)Nc1ccccc1C(=O)C(=O)Nc1ccc(F)cc1` was run?
A: Its inhibition is -20.5%.

Q: How did the inhibition turn out when `O=C(Nc1ccc2oc(-c3ccc4ccccc4c3)nc2c1)c1cccs1` was run?
A: The inhibition was 34.6%.

Q: How did the inhibition turn out when `O=[N+]([O-])c1ccc(NCCCN2CCOCC2)c(Cl)c1` was run?
A: The inhibition was 19.3%.

Q: With `CCOc1cccc(SCc2noc(C(=O)NC(C)C)c2C(=O)O)c1` as the compound, how does the inhibition read?
A: Its inhibition is -1.8%.

Q: `CCC(=O)OCc1c(C(F)(F)F)nn(C)c1Oc1cccc(C(F)(F)F)c1` was tested. Which inhibition did it give?
A: Its inhibition is 7.8%.

Q: Which inhibition does the source give for `Cc1ccsc1C(C(=O)NC1CCCCC1)N(C(=O)Cc1cccs1)C1CC1` (stereo not drawn) here?
A: Its inhibition is 5.3%.

Q: How did the inhibition turn out when `CC(Cc1cccs1)NC(=O)NC1CCCCC1` (stereo not drawn) was run?
A: Its inhibition is 92.6% (active).

Q: Which inhibition does the source give for `CC(=O)Nc1cccc(/C(C)=N/NC(=O)c2ccccc2Cl)c1` here?
A: Its inhibition is 7.7%.

Q: With `CCN(CC)CCNc1ccc(Cl)cc1[N+](=O)[O-]` as the compound, how does the inhibition read?
A: Its inhibition is 6.5%.

Q: With `O=C(/C=C/c1ccc(Cl)cc1Cl)NCc1ccco1` as the compound, how does the inhibition read?
A: Its inhibition is 19.3%.

Q: Which inhibition does the source give for `COc1ccc(NC(=O)Nc2ccc3nsnc3c2)cc1` here?
A: The inhibition was 75.6%.

Q: `CC(C)NC(=O)NC(=O)COC(=O)c1ccc(NC(=O)CC#N)cc1` was tested. Which inhibition did it give?
A: The inhibition was -6%.

Q: For `N#C/C(=C(/O)Cc1cccc2ccccc12)c1nc2ccccc2s1`, which inhibition is on record?
A: The inhibition was -15.9%.

Q: Which inhibition does the source give for `Cc1cc2cc3c(N)[nH]nc3nc2cc1C` here?
A: Its inhibition is 4.3%.

Q: How did the inhibition turn out when `O=C1CSC(c2ccccc2)N1c1nc(-c2ccc(Cl)cc2Cl)cs1` (stereo not drawn) was run?
A: Its inhibition is 10.5%.

Q: How did the inhibition turn out when `COc1ccc(CCNC(=S)NC(=O)/C=C/c2ccc(C)cc2)cc1OC` was run?
A: Its inhibition is -0.9%.

Q: Which inhibition does the source give for `Cc1ccc2nc(Nc3ccccc3O)nc(-c3ccccc3)c2c1` here?
A: The inhibition was 0.8%.

Q: How did the inhibition turn out when `CC(C)NS(=O)(=O)c1ccc(NC(=O)C2CCCCC2)cc1` was run?
A: Its inhibition is -3.1%.

Q: `Fc1ccccc1COc1ccccc1CNCc1ccncc1` was tested. Which inhibition did it give?
A: Its inhibition is 5.2%.

Q: `Cc1c(NC(=O)CCCOc2ccccc2)cccc1[N+](=O)[O-]` was tested. Which inhibition did it give?
A: The inhibition was 11.7%.

Q: For `Cc1ccc(-n2nc(N)c3c(=O)oc(N(C)C)nc32)cc1`, which inhibition is on record?
A: Its inhibition is 10.2%.

Q: For `COc1cc(C2C(C(=O)OCCC#N)=C(C)NC3=C2S(=O)(=O)c2ccccc23)cc(OC)c1OC` (stereo not drawn), which inhibition is on record?
A: Its inhibition is 8.9%.

Q: With `CC(C)(CCl)C(=O)Nc1ccc(Sc2ccc(F)cc2)cc1` as the compound, how does the inhibition read?
A: Its inhibition is 28.4%.

Q: Which inhibition does the source give for `CN(C)c1ccc(NC(=S)N(CCc2ccccc2)C2CC(=O)N(c3c(Cl)cccc3Cl)C2=O)cc1` (stereo not drawn) here?
A: The inhibition was 7.8%.

Q: `COc1ccc(-c2cc(C(=O)n3cnc4ccccc43)c3ccccc3n2)cc1` was tested. Which inhibition did it give?
A: The inhibition was -13.6%.

Q: With `Cc1[nH]nc(-c2ccc(OCc3cnn(-c4ccccc4)c3)cc2O)c1Oc1ccc(Cl)cc1` as the compound, how does the inhibition read?
A: The inhibition was 11.4%.

Q: For `N#Cc1ccsc1NC(=O)CN1CCCCC1`, which inhibition is on record?
A: Its inhibition is -1.4%.

Q: With `CNS(=O)(=O)c1cnccc1N1CCN(c2cccc(C)c2)CC1` as the compound, how does the inhibition read?
A: The inhibition was 13.4%.

Q: `CC1Cc2ccccc2N1CC(=O)Nc1ccc2c(c1)OC(F)(F)O2` (stereo not drawn) was tested. Which inhibition did it give?
A: Its inhibition is 49.2%.

Q: With `O=C(CN1CCCCCC1)Nc1ccc(Br)cc1Br` as the compound, how does the inhibition read?
A: Its inhibition is 9.4%.

Q: How did the inhibition turn out when `COc1ccc(C(=S)Nc2ccccc2)cc1` was run?
A: The inhibition was 4.8%.

Q: For `CCc1c(C)nc2ncnn2c1N1CCC(C(=O)NCc2ccc3c(c2)OCO3)CC1`, which inhibition is on record?
A: The inhibition was 83.3% (active).
